Assay [1] can be described thus: qHTS for Inhibitors of the Functional Ribonucleoprotein Complex (vRNP) of Lassa (LASV) Arenavirus: LASV Primary Screen - GLuc reporter signal (AID 1347082; calls by dose curve; tested in HEK293 reporter line; note: % is set by controls: 0 for no effect and ±100 for the full control effect; nearly all actives have a fitted effect of over 60% in size). To be noted: LASV minigenome vRNP, Gaussia luciferase reporter; series mostly up to 57.5 µM.
Assay [2] in a line: qHTS for Inhibitors of the Functional Ribonucleoprotein Complex (vRNP) of Lassa (LASV) Arenavirus: Viability assay - alamar blue signal for LASV Primary Screen (AID 1347083; calls by dose curve; tested in HEK293 reporter line; note: % is set by controls: 0 for no effect and ±100 for the full control effect; nearly all actives have a fitted effect of over 80% in size). To be noted: cell viability, alamar blue fluorescence (LASV minigenome counter-screen); series mostly up to 57.5 µM.
Assay [3] is described as follows: qHTS for Inhibitors of the Functional Ribonucleoprotein Complex (vRNP) of Lymphocytic Choriomeningitis Arenaviruses (LCMV): Viability assay - alamar blue signal for LCMV Primary Screen (AID 1347085; calls by dose curve; tested in HEK293 reporter line; note: % is set by controls: 0 for no effect and ±100 for the full control effect; nearly all actives have a fitted effect of over 80% in size). Conditions: alamar blue viability counter-screen, LCMV vRNP screen cells; series mostly up to 57.5 µM.
Assay [4] deals with Nucleoprotein (Lymphocytic choriomeningitis virus (strain Armstrong)) (UniProt P09992). The experiment in a line: qHTS for Inhibitors of the Functional Ribonucleoprotein Complex (vRNP) of Lymphocytic Choriomeningitis Arenaviruses (LCMV): LCMV Primary Screen - GLuc reporter signal (AID 1347086). Note: % is set by controls: 0 for no effect and ±100 for the full control effect; nearly all actives have a fitted effect of over 70% in size. Conditions: LCMV minigenome vRNP cell assay, Gaussia luciferase reporter; series mostly up to 57.5 µM.
Nucleoprotein (Lymphocytic choriomeningitis virus (strain Armstrong)), sequence (P09992 whole entry, looked up): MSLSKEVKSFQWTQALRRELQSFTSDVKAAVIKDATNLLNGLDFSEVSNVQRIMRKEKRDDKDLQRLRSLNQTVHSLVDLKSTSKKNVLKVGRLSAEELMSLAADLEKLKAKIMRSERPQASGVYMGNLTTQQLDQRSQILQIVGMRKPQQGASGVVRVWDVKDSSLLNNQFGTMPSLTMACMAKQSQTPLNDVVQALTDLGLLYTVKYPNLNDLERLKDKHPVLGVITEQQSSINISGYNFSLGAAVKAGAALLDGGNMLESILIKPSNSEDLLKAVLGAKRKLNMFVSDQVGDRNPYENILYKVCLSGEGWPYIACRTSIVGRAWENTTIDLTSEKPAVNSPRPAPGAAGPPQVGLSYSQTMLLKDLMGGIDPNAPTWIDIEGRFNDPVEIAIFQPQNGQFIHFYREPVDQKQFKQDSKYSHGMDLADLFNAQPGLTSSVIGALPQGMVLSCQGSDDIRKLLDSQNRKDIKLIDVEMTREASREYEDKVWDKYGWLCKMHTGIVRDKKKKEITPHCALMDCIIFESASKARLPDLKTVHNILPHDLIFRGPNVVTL

Assay [5] in a line: Primary qHTS for Huh7 cytotoxicity: counterscreen for inhibitors of MERS-S pseudotyped particle cell entry (AID 1479147). To be noted: cell viability read-out; series mostly up to 57.1 µM.
The nature of assay [6]: Primary qHTS for inhibitors of MERS-S pseudo-typed particle cell entry (AID 1479149). For activity change, negative = inhibition: % is set by controls: 0 for no effect and ±100 for the full control effect. Note: nearly all actives have a fitted effect of over 60% in size. Conditions: MERS-S pseudotyped particle entry, luciferase; series mostly up to 57.1 µM.
The nature of assay [7]: Primary qHTS for Vero E6 cytotoxicity: counterscreen for inhibitors of SARS-S pseudo-typed particle cell entry (AID 1479150). Conditions: cell viability; series mostly up to 57.1 µM.
A short description of assay [8]: Cytotoxicity counterscreen for inhibitors of SARS-CoV-2 cell entry (AID 1645845). Note: nearly all actives have a fitted effect of over 50% in size. Note: potency is the fitted concentration of half-maximal effect. Conditions: cell viability (SARS-CoV-2 entry assay cells); series mostly up to 57.1 µM. The gist of the method:
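ATP-content luminescence (ATPLite 1step, 15 min RT) read after 48 h compound exposure of Expi293F cells stably expressing human ACE2; normalized to cells-only wells and media-only wells.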

The nature of assay [9]: Primary qHTS to identify inhibitors of SARS-CoV-2 cell entry (AID 1645846). Note: nearly all actives have a fitted effect of over 45% in size. To be noted: SARS-CoV-2 pseudovirus cell entry assay, luminescence; activity change, negative = inhibition: at 57.1 µM (top of the series) unless noted; series mostly up to 57.1 µM. The gist of the method: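 Inhibition of spike-mediated entry was scored in human ACE2-transfected Expi293F cells. Particles were MLV-pseudotyped with Wuhan-Hu-1 S carrying a 19-aa C-terminal deletion; signal was luciferase after two days, scaled between spike PP and fusion-protein-free PP.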

Assay [10] in a line: Validation screen for inhibitors of Lassa infection (AID 463096). For activity change, negative = inhibition: % is set by controls: 0 for no effect and ±100 for the full control effect. Note: potency is the fitted concentration of half-maximal effect. Conditions: Lassa virus infection, cell-based; series mostly up to 46.1 µM.
A short description of assay [11]: Inducers of the Endoplasmic Reticulum Stress Response (ERSR) in human glioma: Validation (AID 504836; active = well fitted curve in the direction sought with a large enough effect; an effect the other way counts as inactive or inconclusive; note: 0% is about no effect). To be noted: human glioma cells, ER stress response reporter; series mostly up to 38.3 µM. In outline:
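ERSR induction read as luciferase luminescence (Bright-Glo, 10 min at room temperature) in stably transfected human U87-MG glioma cells exposed to compounds for 16 h, using GRP78 as sensor.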

A short description of assay [12]: Primary qHTS for inhibitors of SARS-S pseudo-typed particle cell entry (AID 1479145). Note: % is set by controls: 0 for no effect and ±100 for the full control effect; nearly all actives have a fitted effect of over 45% in size. To be noted: SARS-S pseudotyped particle cell entry, luciferase reporter; series mostly up to 57.1 µM.
A short description of assay [13]: KB-8-5-11 P-gp reporter qHTS against the NCATS DSHEA and TCM libraries (AID 1919977; active = well fitted curve in the direction sought with a large enough effect; an effect the other way counts as inactive or inconclusive; note: 0% is about no effect). Conditions: KB-8-5-11 cells; series mostly up to 26.1 µM. The gist of the method: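 KB-8-5-11, 500 cells/well, DMEM/10% FBS without colchicine; 4 h attach; cpd titrations, 72 h, 37C/5% CO2; CellTiter-Glo, 30 min RT, luminescence.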
The target of assay [14] is Alpha-galactosidase (Coffea arabica) (UniProt Q42656). The assay can be described thus: Counterscreen for Glucocerebrosidase Inhibitors: qHTS Assay for Coffee Bean alpha-Galactosidase at pH 4.5 (AID 957; active = well fitted curve in the direction sought with a large enough effect; an effect the other way counts as inactive or inconclusive;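 note: plate controls were enzyme alone for no effect and no enzyme for full effect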). Conditions: purified coffee bean alpha-galactosidase, fluorogenic substrate; series mostly up to 76.9 µM. The gist of the method:
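Enzyme is added first (2 nM final), then compounds titrated from 0.7 nM to 77 uM, then 80 uM 4-methylumbelliferyl alpha-D-galactopyranoside; after 20 min at room temperature a pH 10 NaOH/glycine stop precedes fluorescence reading at 365/440 nm.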

The target is the same in assay [15]. The assay can be described thus: Counterscreen for Glucocerebrosidase Inhibitors: qHTS Assay for Coffee Bean alpha-Galactosidase at pH 5.9 (AID 998; active = well fitted curve in the direction sought with a large enough effect; an effect the other way counts as inactive or inconclusive;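 note: plate controls were uninhibited enzyme for no effect and no-enzyme basal signal for full effect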). Conditions: coffee bean alpha-galactosidase enzyme assay; series mostly up to 76.9 µM. In outline: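 Fluorogenic 4-MU substrate hydrolysis, 80 uM substrate and 2 nM coffee bean alpha-galactosidase, pH 5.9 citrate buffer, 20 min at room temperature, then NaOH/glycine stop. Titration 0.7 nM–77 uM, normalized to no-enzyme and enzyme controls, AC50 via Hill equation.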

A short description of assay [16]: Confirmatory qHTS to identify inhibitors of SARS-CoV-2 cell entry (AID 1645844). Note: potency is the fitted concentration of half-maximal effect; nearly all actives have a fitted effect of over 45% in size. Conditions: SARS-CoV-2 pseudotyped particle cell entry, luciferase; series mostly up to 57.2 µM. In outline: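 Luminescence entry read-out after 48 h: spike-pseudotyped MLV particles (Wuhan-Hu-1, 19-aa C-terminal truncation) added to compound-pretreated (1 h) HEK293-ACE2 cells; Data were normalised to bald PP and spike PP wells.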

The nature of assay [17]: VSVG counterscreen qHTS to identify inhibitors of SARS-CoV-2 cell entry (AID 1645847). Note: potency is the fitted concentration of half-maximal effect; nearly all actives have a fitted effect of over 65% in size. Conditions: VSV-G pseudotyped particle entry, luciferase; series mostly up to 57.2 µM. In outline: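 Luminescence from a luciferase reporter, normalised to bald particle and VSV-G pseudotyped particle wells, is the read-out. Cells are HEK293 expressing human ACE2, exposed to compound 1 h before a 48 h particle infection at 37 °C.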

The nature of assay [18]: qHTS profiling of the MIPE4 collection as inhibitors of Plasmodium falciparum (3D7) proliferation (AID 743344; call rule not given here;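 note: scaled between DMSO vehicle wells and 0.29 µM artemisinin as full inhibition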). Conditions: P. falciparum 3D7 in erythrocytes, SYBR Green DNA fluorescence, 72 h; at 28.5 µM (top of the series) unless noted. In outline: (§1)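 Parasite DNA was quantified by SYBR Green I fluorescence (ex 485, em 535 nm) after overnight lysis in saponin/Triton buffer at room temperature. Cultures at 0.3% parasitemia and 2.5% hematocrit were first exposed to compound for 72 h at 37 C; signals were normalised to artemisinin (0.29 uM) and vehicle wells.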

A short description of assay [19]: qHTS profiling of the MIPE4 collection as inhibitors of Plasmodium falciparum (DD2) proliferation (AID 743345; call rule not given here). Conditions: P. falciparum Dd2 in erythrocytes, SYBR Green DNA, 72 h; at 28.5 µM (top of the series) unless noted. The gist of the method: as §1
The nature of assay [20]: qHTS profiling of the MIPE4 collection as inhibitors of Plasmodium falciparum (HB3) proliferation (AID 743347; call rule not given here;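 note: plate controls were DMSO vehicle wells for no effect and artemisinin wells for full effect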). Conditions: P. falciparum HB3 in erythrocytes, SYBR Green DNA, 72 h; at 28.5 µM (top of the series) unless noted. In outline:
as §1

Values joined by “and” are separate entries in the source; they are usually repeats but may differ in a detail not shown here. Identical values can stand only once. Results filed as inconclusive are left out. Some structures have more than one record in an assay (separate samples or runs), and their calls can disagree. Active and inactive are the calls of the source. Unless noted, calls come from the whole dose curve.

Alpha-galactosidase (Coffea arabica), sequence (Q42656 whole entry, looked up): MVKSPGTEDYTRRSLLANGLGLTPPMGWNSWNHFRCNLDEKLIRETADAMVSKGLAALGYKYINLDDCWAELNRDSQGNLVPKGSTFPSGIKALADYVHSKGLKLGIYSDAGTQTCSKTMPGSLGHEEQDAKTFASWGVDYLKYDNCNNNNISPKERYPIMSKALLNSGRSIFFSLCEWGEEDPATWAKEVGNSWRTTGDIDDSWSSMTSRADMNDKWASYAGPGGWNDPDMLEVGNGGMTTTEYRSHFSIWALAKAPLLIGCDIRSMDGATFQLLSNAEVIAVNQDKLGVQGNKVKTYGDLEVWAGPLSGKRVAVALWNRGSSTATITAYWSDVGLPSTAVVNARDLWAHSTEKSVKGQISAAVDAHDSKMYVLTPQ

Take `O=C1CCCC(=O)C1C(=O)c1ccc(C(F)(F)F)cc1[N+](=O)[O-]`: the Potency result in assay [1], in [2], in assay [3], in assay [4], in assay [6] and in [8] was “inactive” throughout. In assay [9], the Potency result is “inactive”. Moreover, the outcome in assay [5] and in assay [7] was inactive.

For `NC(=O)c1cc[n+](CC2=C(C(=O)O)N3C(=O)[C@@H](NC(=O)[C@@H](c4ccccc4)S(=O)(=O)[O-])[C@H]3SC2)cc1`, the Potency entry in [10], in assay [1], in [2], in assay [3], in assay [4] and in [12] was “inactive” throughout. The Potency result in assay [6] and in assay [8] was “inactive” in each case. Besides, the call in assay [11], in [5] and in [7] was inactive. In addition, the activity change, negative = inhibition in [9] was found to be 2.35%.

As for `O=C(O)/C=C/c1ccccc1`, the Potency entry in [1], in [2], in assay [3], in assay [4], in [6] and in assay [8] was “inactive” throughout. In addition, the outcome in [5] and in assay [7] was “inactive [at 114 µM]” each time. The activity change, negative = inhibition in assay [9] is -30.4% [at 114 µM]. The call in assay [13] was inactive.

In the case of `C[C@H]1COc2c(N3CCN(C)CC3)c(F)cc3c(=O)c(C(=O)O)cn1c23`, the Potency result in [1], in assay [2], in [3], in assay [4], in [6] and in assay [8] was “inactive” in each case. Further, the result in [5] and in assay [7] was inactive. The activity change, negative = inhibition in assay [9] was -10.7% and -28.1%.

Regarding `COc1ccc(/C=C/C(=O)Nc2ccccc2C(=O)O)cc1OC`, the call in assay [14], in assay [15], in assay [11], in [5] and in assay [7] was inactive. Also, the Potency in [10] was 2820 nM (active); in assay [16] it was 429 nM (active); in [8] it was 17.8 µM (active) and inactive; in assay [17] it was 857 nM (active). Further, the Potency entry in [1], in assay [2], in assay [3], in assay [4] and in [6] was “inactive” each time. Moreover, the activity change, negative = inhibition in [9] was -78.6% and -67.4%.

On to `Cc1cn([C@@H]2C[C@@H](O)[C@H](CO)O2)c(=O)[nH]c1=O`, for which the parasite growth, % of DMSO control in assay [18] came to 93.3%. Moreover, in assay [19], the parasite growth remaining, % of DMSO control (lower = more inhibition) came to 92.6%. Moreover, the growth, % of control in assay [20] worked out at 59.6%. Further, the Potency result in [1], in assay [2], in assay [3], in [4], in assay [12] and in assay [6] was “inactive” each time. Also, in assay [8], the Potency entry was “inactive”. Moreover, the result in assay [5] and in assay [7] was inactive. Moreover, the activity change, negative = inhibition in assay [9] was -18% and -32.2%.

Turning to `CCc1cc2c(cc1N1CCC(N3CCOCC3)CC1)C(C)(C)c1[nH]c3cc(C#N)ccc3c1C2=O`, the Potency result in assay [1], in assay [2], in assay [3], in assay [4], in assay [6] and in assay [8] was “inactive” each time. For the same compound, the Potency result in [9] was “inactive”. Besides, the outcome in assay [5] and in assay [7] was inactive. The activity change, negative = inhibition in [9] is -34.9% [at 27.1 µM].

Turning to `NCCCNCCCCNC(=O)C(O)NC(=O)CCCCCCN=C(N)N` (stereo unspecified), the Potency result in assay [1], in [2], in assay [3], in assay [4], in [6] and in [8] was “inactive” throughout. The result in assay [5] and in [7] was inactive.

(Values after PubChem BioAssay (NCATS).)
